Data reported in ChEMBL document CHEMBL4513141, “CO-ADD screening of NIH (USA) - Clinical Collection” (2021).
Potency and affinity values are given separately.

How the values were obtained:
Klebsiella pneumoniae = conditions: Concentration 20 uM; ASSAY_TEST Inhibition of Bacterial Growth; detection method Absorption (OD600); MEDIA CAMHB; plate type 384well; NBS; CORNING #3640; time 18 hr
Candida albicans = conditions: 20 µM
Cryptococcus neoformans = conditions: Concentration 20 uM; ASSAY_TEST Inhibition of Fungal Growth; detection method Resazurin; Absorption (OD600-OD570); plate type 384well; NBS; CORNING #3640

SMILES	Inhibition (Klebsiella pneumoniae) [%]	Inhibition (Candida albicans) [%]	Inhibition (Cryptococcus neoformans) [%]
COc1cc(OC)c(C(=O)CCCN2CCCC2)c(OC)c1.Cl	10.87	3.75	-6.77
CC(COc1ccccc1)NC(C)C(O)c1ccc(O)cc1.Cl (centres undefined) [ISOXSUPRINE HYDROCHLORIDE]	7.34	3.25	-2.3
COc1c2occc2cc2ccc(=O)oc12 [METHOXSALEN]	9.19	5.22	-0.09
Sc1ncnc2nc[nH]c12 [MERCAPTOPURINE ANHYDROUS]	7.84	11.2	-0.87
COc1cc2nc(N3CCN(C(=O)C4CCCO4)CC3)nc(N)c2cc1OC (centres undefined) [TERAZOSIN]	3.6	3.05	0.02
C=C(CC)C(=O)c1ccc(OCC(=O)O)c(Cl)c1Cl [ETHACRYNIC ACID]	8.53	21.1	-8.91
Cc1c(C(=O)NN2CCCCC2)nn(-c2ccc(Cl)cc2Cl)c1-c1ccc(I)cc1	-0.74	7.4	-5.99
N#Cc1ccc(C(c2ccc(C#N)cc2)n2cncn2)cc1 [LETROZOLE]	9.79	2.89	-8.63
CN(C)CCCN1c2ccccc2CCc2ccccc21.Cl [IMIPRAMINE HYDROCHLORIDE]	11.14	0.7	0.01
COC(=O)C1=C(C)NC(C)=C(C(=O)OC(C)C)C1c1cccc2nonc12 (centres undefined) [ISRADIPINE]	7.21	4.43	-5.25
CC(=O)SCC(Cc1ccccc1)C(=O)NCC(=O)OCc1ccccc1 (centres undefined) [RACECADOTRIL]	3.98	5.86	-6.78
CC1=C(/C=C/C(C)=C/C=C/C(C)=C/C(=O)O)C(C)(C)CCC1 [TRETINOIN]	14.57	2.93	-0.54
Oc1ccc(/C=C/c2cc(O)cc(O)c2)cc1 [RESVERATROL]	12.99	2.92	-4.32
CC(=O)O[C@]1(C(C)=O)CC[C@H]2[C@@H]3C[C@H](C)C4=CC(=O)CC[C@]4(C)[C@H]3CC[C@@]21C [MEDROXYPROGESTERONE ACETATE]	17.28	4.88	-5.46
CN(CCOc1ccc(NS(C)(=O)=O)cc1)CCc1ccc(NS(C)(=O)=O)cc1 [DOFETILIDE]	7.49	2.12	-1.31
Cc1ccc(Cl)c(Nc2ccccc2C(=O)[O-])c1Cl.O.[Na+] [MECLOFENAMATE SODIUM]	12.39	8.09	1.36
NC(Cc1cc(I)c(Oc2ccc(O)c(I)c2)c(I)c1)C(=O)O (centres undefined) [RATHYRONINE]	9.96	2.19	-1.85
Cn1cnc([N+](=O)[O-])c1Sc1ncnc2[nH]cnc12 [AZATHIOPRINE]	13.95	4.62	-6.38
COc1ccc2c(c1)c(CC(=O)O)c(C)n2C(=O)c1ccc(Cl)cc1.O	8.34	3.53	1.93
CN1CCCC(n2nc(Cc3ccc(Cl)cc3)c3ccccc3c2=O)CC1.Cl (centres undefined) [AZELASTINE HYDROCHLORIDE]	-1	4.45	4.19

SMILES	Inhibition (Klebsiella pneumoniae) [%]	Inhibition (Candida albicans) [%]	Inhibition (Cryptococcus neoformans) [%]
NS(=O)(=O)Cc1noc2ccccc12 [ZONISAMIDE]	12.91	3.7	-5.53
CC(C)NCC(O)c1cc(O)cc(O)c1 (centres undefined) [METAPROTERENOL]	7.02	1.29	0.32
COc1cc(C[C@@H](CO)[C@H](CO)Cc2ccc(O)c(OC)c2)ccc1O [(+)-SECOISOLARICIRESINOL]	5.83	4.22	1.62
CC(=O)O[C@]1(C(C)=O)CC[C@H]2[C@@H]3C=C(C)C4=CC(=O)CC[C@]4(C)[C@H]3CC[C@@]21C [MEGESTROL ACETATE]	7.28	5.92	-0.12
N=c1cc(N2CCCCC2)nc(N)n1O	8.77	2.93	-7.74
CN(C)CCOC(c1ccccc1)c1ccccc1.Cl [DIPHENHYDRAMINE HYDROCHLORIDE]	1.03	4.49	4.12
COc1cc2nc(N3CCN(C(=O)C4COc5ccccc5O4)CC3)nc(N)c2cc1OC (centres undefined) [DOXAZOSIN]	13.22	3.14	2.35
COC(=O)[C@H](c1ccccc1Cl)N1CCc2sccc2C1 [CLOPIDOGREL]	14.99	2.18	-8.15
CC(C)[N+](C)(CCOC(=O)C1c2ccccc2Oc2ccccc21)C(C)C.[Br-] [PROPANTHELINE BROMIDE]	18.08	2.52	-1.43
N[C@@H](Cc1cc(I)c(Oc2cc(I)c(O)c(I)c2)c(I)c1)C(=O)O [LEVOTHYROXINE]	0.79	21.1	-5.43
Clc1ccc2c(c1)C(N1CCNCC1)=Nc1ccccc1O2 [AMOXAPINE]	12.52	4.28	-1.42
Cc1nc2n(c(=O)c1CCN1CCC(c3noc4cc(F)ccc34)CC1)CCCC2 [RISPERIDONE]	4.8	0.09	-0.58
c1ccc2[nH]c(-c3cscn3)nc2c1 [THIABENDAZOLE]	17.05	1.43	-4.52
Cl.NC1CCN(c2cccc(Cl)n2)CC1	7.75	2.49	0.18
Cl.O=C(c1ccc(OCCN2CCCCC2)cc1)c1c(-c2ccc(O)cc2)sc2cc(O)ccc12 [RALOXIFENE HYDROCHLORIDE]	7.01	0.43	-13.3
CC(CCCCC(=O)Nc1ccc(C(F)(F)F)cc1)NCCc1c[nH]cn1.O=C(O)/C=C\C(=O)O.O=C(O)/C=C\C(=O)O (centres undefined)	6.44	2.76	-4.87
CN(CCOc1ccc(CC2SC(=O)NC2=O)cc1)c1ccccn1.O=C(O)/C=C\C(=O)O (centres undefined) [ROSIGLITAZONE MALEATE]	9.63	0.75	-9.6
CCN(Cc1ccncc1)C(=O)C(CO)c1ccccc1 (centres undefined) [TROPICAMIDE]	7.31	0.91	-7.15
CCc1nn(CCCN2CCN(c3cccc(Cl)c3)CC2)c(=O)n1CCOc1ccccc1.Cl [NEFAZODONE HYDROCHLORIDE]	1.06	2.01	-2.69
Nc1ccn([C@@H]2CS[C@H](CO)O2)c(=O)n1 [LAMIVUDINE]	20.65	2.4	-7.82

SMILES	Inhibition (Klebsiella pneumoniae) [%]	Inhibition (Candida albicans) [%]	Inhibition (Cryptococcus neoformans) [%]
CC1(C)C[C@@H]1C(=O)N/C(=C\CCCCSC[C@H](N)C(=O)O)C(=O)[O-].[Na+] [CILASTATIN SODIUM]	-2.84	5.18	-1.08
CC(O)CO.N[C@@H](C(=O)N[C@@H]1C(=O)N2C(C(=O)O)=C(CSc3c[nH]nn3)CS[C@H]12)c1ccc(O)cc1	6.28	12.3	-40.25
CS(=O)(=O)c1ccc(-c2cc(Br)sc2-c2ccc(F)cc2)cc1 [DUP-697]	2.25	5.12	-8.07
CC[N+](C)(CC)CCOC(=O)C(O)(c1ccccc1)C1CCCCC1.[Br-] (centres undefined) [OXYPHENONIUM BROMIDE]	20	2.42	-6.44
CC(=O)C1(O)CCC2C3CC(C)C4=CC(=O)C=CC4(C)C3(F)C(O)CC21C (centres undefined)	4.1	2.21	-3.1
Cl.Clc1cccc(Cl)c1NC1=NCCN1 [CLONIDINE HYDROCHLORIDE]	4.94	3.3	-10.31
CC(C(=O)[O-])c1ccc(CC2CCCC2=O)cc1.[Na+] (centres undefined) [LOXOPROFEN SODIUM]	6.48	2.26	-10.19
Nc1nc(N)nc(-c2cc(Cl)ccc2Cl)n1.O=C(O)/C=C\C(=O)O [IRSOGLADINE MALEATE]	5.85	2.42	-1.72
CC(=O)OCC(CCn1cnc2cnc(N)nc21)COC(C)=O [FAMCICLOVIR]	11.51	2.72	-0.79
Cc1cc2c(s1)Nc1ccccc1N=C2N1CCN(C)CC1 [OLANZAPINE]	5.81	-0.3	-5.37
Cl.O.OC[C@H]1O[C@@H](n2cnc3c(N[C@H]4CCC[C@@H]4O)ncnc32)[C@@H](O)C1O (some centres undefined)	8.61	3.02	-2.1
COC(=O)Nc1nc2cc(C(=O)c3ccccc3)ccc2[nH]1 [MEBENDAZOLE]	11.43	4.65	41.35
COc1ccc(/C=C/C(=O)Nc2ccccc2C(=O)O)cc1OC	8.22	4.95	4.45
O=c1c(O[C@@H]2O[C@H](CO)[C@H](O)[C@H](O)[C@H]2O)c(-c2ccc(O)c(O)c2)oc2cc(O)cc(O)c12 [HYPEROSIDE]	17.1	1.21	-13.27
Cc1cccc(C)c1NC(=O)C(C)N (centres undefined) [TOCAINIDE]	13.74	1.33	0.27
CC(C)(C(=O)O)c1ccc(C(O)CCCN2CCC(C(O)(c3ccccc3)c3ccccc3)CC2)cc1.Cl (centres undefined) [FEXOFENADINE HYDROCHLORIDE]	13.11	1.18	-7.41
Cl.O=c1n(CCCN2CCN(c3cccc(Cl)c3)CC2)nc2ccccn12 [TRAZODONE HYDROCHLORIDE]	4.82	3.08	-5.73
COc1nc(C)nc(Cl)c1NC1=NCCN1.Cl [MOXONIDINE HYDROCHLORIDE]	3.54	3.01	0.52
